# Most compounds without a hit are left out; they make up all but 4.3% or so of the library.
# HSF1 inh: HSF1 inhibitors in luciferase reporter cells, primary screen, cell-based, NIH3T3, luminescence | NIH3T3-HGL HSE-luciferase, MG132-induced, luminescence 8 h; active compounds read low | activity change, negative = inhibition, % at 7.5 µM (by protocol) | 300,000 compounds, 0.77% hits;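 active = more than half of replicate wells show activity change below -50%, luminescence cut by over half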;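 note: luciferase reports HSF-1 transcriptional activity via heat shock element; 0% = median of DMSO wells and -100% = zero luminescence signal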
# MITF act: activators of MITF-driven TRPM1 promoter reporter, primary screen, cell-based, SK-MEL-5, luciferase, single point | SK-MEL-5 TRPM1-promoter luciferase, 24 h; % of positive control, neutral wells = 0 | activation, % at 12.5 µM | 300,000 compounds, 0.75% hits | AID 588334, 2011;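 active = mean activation of at least 80% with every replicate also reaching 80%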;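 note: 0% = neutral control wells and 100% = parthenolide positive control wells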
# HSF1 activator: HSF-1 activators, primary screen, NIH3T3-HGL cells, MG132 stress, luminescence, single point | activation, % at 9 µM | NIH3T3-HGL HSF-1 luciferase reporter, 8 h; 100% = twice DMSO control signal | 300,000 compounds, 1.7% hits | AID 504408, 2011;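 active = mean replicate activation of at least 50% with a set share of replicates each reaching 50%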;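 note: 0% = median of the neutral control wells and 100% = twice that signal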
# esBAF inh: Bmi1 luciferase reporter increase in mESCs, primary screen, esBAF inhibitor project, mouse ES cells, Bmi1 luciferase knock-in, single point; 350,000 compounds, 2% hits; reporter increase, % at 12.5 µM; 24 h; 100% = twice the neutral-well signal; in the data active = activation above about 40%;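 note: 0% = median of the plate's neutral control wells and 100% = double that signal; a rise in the Bmi1 reporter signal indicates esBAF inhibition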
# SMARCA2 activ: SMARCA2 (BRM) function activators, primary screen, cell-based, luminescence, high throughput; MG213 cells, MMTV-luciferase reporter, dexamethasone, overnight; activation, % at 9.1 µM; 370,000 compounds, 1% hits; in the data active = activation above about 7.8%;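 note: 0% = vehicle wells and 100% = reference activator wells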
# Wnt act: Wnt/beta-catenin pathway activators, primary screen, cell-based, plate reader, single point. 300,000 compounds, 1.2% hits. Wnt/beta-catenin reporter cell assay, activator. AID 743398, 2014. activation, % at 9.35 µM; in the data active = activation above about 30%, passing the limit was not always enough;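 note: 0% = neutral control wells and 100% = positive control wells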
# * marks the source's active call; other numbers are inactive results; ? = inconclusive; . = no result shown.
SMILES,HSF1 inh,MITF act,HSF1 activator,esBAF inh,SMARCA2 activ,Wnt act
COCCCn1c(-c2cccc(Cl)c2)nc2c1c(=O)[nH]c(=O)n2Cc1ccccc1,4,-12,9,6,-1,-4
C[C@H](CO)N1C[C@H](C)[C@@H](CN(C)Cc2ccccn2)Oc2ncc(C3=CCCCC3)cc2C1=O,.,.,.,1,.,.
CCOc1ccc(NC(=O)C2CC(=O)N3CCCN=C3S2)cc1 (stereo not given),22,2,54*,.,3,.
[O-][n+]1ccccc1SCc1ccccc1,1,10,4,5,-2,0
O=c1[nH]c(SCc2cccc(F)c2)nc2c1CCCC2,33,1,63*,.,-4,-2
O=C(CN(C(=O)c1csnn1)c1ccc(F)cc1)NCc1ccc2c(c1)OCO2,-1,.,-10,50*,0,2
CC/C(=N\Nc1nncc2ccccc12)c1ccc(F)cc1,24,88*,18,41*,5,20
C[C@@H]1CN([C@H](C)CO)C(=O)Cc2cc(NC(=O)Nc3cccc4ccccc34)ccc2O[C@H]1CN(C)C(=O)Nc1ccc(F)cc1,.,.,.,4,.,.
Clc1ccc2nc(N3CCCCC3)sc2c1,21,66,56*,.,4,16
O=C(NCCNc1ccc(Cl)cc1[N+](=O)[O-])c1ccccc1F,37,24,51*,18,1,8
O=Cc1c[nH]c2ccc(OCc3ccccc3)cc12,.,17,.,9,1,6
CC(C)NC(=O)N1[C@@H](C#N)[C@H](c2ccc(C#CC3CCCCC3)cc2)[C@@H]1CO,.,.,.,-5,.,.
COc1cccc(C(=O)/C=C/Nc2cc(C)ccc2O)c1,5,64,-17,63*,5,.
Cc1ccc(NCCN(C)C)c2c(=O)c3cc(O)ccc3sc12,.,-93,.,.,3,3
COc1cccc(/C=C/c2ccc3cccc(O)c3n2)c1OC,-2,17,-12,69*,7,54*
CCOC(=O)c1cc2cc3ccccc3cc2[nH]1,.,.,.,22,5,40*
Cc1cc(C)n2c(Nc3ccc4c(c3)OCCO4)c(-c3ccccc3)nc2n1,6,.,34,28,-2,41*
CNC[C@@H]1Oc2c(NC(=O)c3cc(C)nn3C)cccc2C(=O)N([C@H](C)CO)C[C@@H]1C,.,.,.,-3,.,.
CCCCNC(=S)Nc1ccc(OC)nc1,23,7,65*,.,-4,-2
C[C@H]1CN([C@@H](C)CO)C(=O)Cc2cc(NS(=O)(=O)c3ccc(Cl)cc3)ccc2O[C@@H]1CN(C)Cc1ccc(-c2ccccc2)cc1,.,.,.,6,.,.
COC(=O)C[C@H]1C[C@@H]2c3cc(NC(=O)Nc4ccccc4)ccc3O[C@@H]2[C@H](CO)O1,.,.,.,7,.,.
CCC(c1nc2ccccc2[nH]1)N(C(=O)Cc1cc(OC)cc(OC)c1)c1ccc(N2CCOCC2)cc1 (stereo not given),.,.,.,0,-3,-1
Cc1ccc(-c2csc(C(O)c3ccccc3)n2)cc1C (stereo not given),.,.,.,53*,0,2
CC(OC(=O)c1cccs1)C(=O)NCCc1ccccc1 (stereo not given),5,-10,-11,5,-2,-1
COc1ccc(/C(N)=N/OC(=O)c2cccs2)cc1,6,61,17,.,1,40*
SMILES,HSF1 inh,MITF act,HSF1 activator,esBAF inh,SMARCA2 activ,Wnt act
COc1ccc(NC(=O)N(C)C[C@H]2Oc3ccc(NS(=O)(=O)c4cn(C)cn4)cc3CC(=O)N([C@@H](C)CO)C[C@H]2C)cc1,.,.,.,-1,.,.
O=C(COC(=O)c1nc(Cl)ccc1Cl)Nc1ccc(Cl)cc1,.,-17,.,-4,-1,-1
Cc1c(NC(=O)CSc2nnc3c4ccccc4n(CCc4ccccc4)c3n2)c(=O)n(-c2ccccc2)n1C,66,17,88*,.,-7,.
O=C(Nc1cccc(F)c1)c1ccc(-c2ccccc2C(F)(F)F)o1,.,.,.,.,1,16
COc1ccc(-c2nc(CNS(=O)(=O)c3ccc(OC)c(OC)c3)cs2)cc1,-63*,.,-70,3,-2,-2
Cn1c(=O)c2c(nc(Oc3ccc4ccccc4c3)n2C)n(C)c1=O,-18,31,-20,-7,-2,.
COc1ccc(OC)c(N(CC(=O)N2CCC(C)CC2)S(=O)(=O)c2ccc(OC)c(OC)c2)c1,6,.,-1,10,-2,.
COc1cc2cnc(-c3ccsc3)cc2cc1OC,.,-15,.,11,3,-2
Cc1ccc(S(=O)(=O)Nc2ccc3c(c2)C(=O)N([C@H](C)CO)C[C@@H](C)[C@@H](CN(C)Cc2ccccc2)OCCCC[C@@H](C)O3)cc1,.,.,.,-1,.,.
Cc1ccsc1CCNC(=O)C1CCC(=O)N(CCc2cccc(F)c2)C1 (stereo not given),19,95*,26,65*,4,26
CCCc1cc2c(=O)c(-c3ccc4c(c3)OCCO4)coc2cc1OS(C)(=O)=O,18,59,22,.,5,8
O=C(Nc1ccc(Cl)cc1)c1ccc(CN2CCc3ccccc3C2)cc1,-4,3,25,49*,-3,5
O=C(Nc1ccc(F)cc1)Nc1ccc2c(c1)[C@H]1C[C@@H](CC(=O)N3CCCCC3)O[C@@H](CO)[C@H]1O2,.,.,.,1,.,.
O=c1cc(-c2ccccc2)[nH]c2cc(Cl)ccc12,-3,-9,-4,-6,0,-13
C[C@H](CO)N1C[C@H](C)[C@@H](CN(C)C(=O)Nc2ccc3c(c2)OCO3)Oc2ccc(NC(=O)Cc3ccccc3)cc2CC1=O,.,.,.,2,.,.
COc1ccccc1NC(=O)NCCc1ccccc1,.,19,.,3,0,2
COc1cccc(C2(O)CC(C(F)(F)F)=NN2C(=O)c2ccccn2)c1 (stereo not given),19,36,20,.,6,45*
COCC(=O)N1[C@@H]2c3cccc(=O)n3C[C@@H]2[C@@H](CO)[C@@H]1C(=O)NCc1ccccc1,.,.,.,1,.,.
COc1ccc(NC(=O)Nc2ccc3nonc3c2)cc1,-9,.,28,.,3,39*
CCn1c(SCC(=O)N2CCCC2)nc2ccccc21,-7,-2,3,.,1,1
CC(=O)N1[C@H](CO)[C@@H]2c3ccccc3N(C(=O)c3ccccc3)C[C@@H]21,.,.,.,-1,.,.
COC(=O)C1C(=O)c2c([nH]c(C(=O)OCC3CCCO3)c2C)CC1C (stereo not given),26,?,40,55*,2,17

# Screening data (PubChem BioAssay)
